The panel holds about 83,000 compounds, 20% with a hit somewhere; the sample as a whole holds those more often.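 48-hour exposure, single concentration, 96-well plates; percent growth endpoint where 0 means no net growth. Active: below 10.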 A number with no mark means an inactive call. Active and inactive are the calls of the source.
How the values were obtained:
Test in all cases: NCI-60 one-dose screen, 48 h (100 = growth as untreated, 0 = no growth, -100 = all killed)
Details in all cases: 10 µM unless noted
NCI-H23 lung = test system: NCI-H23 lung
NCI-H226 lung = test system: NCI-H226 lung
NCI-H322M lung = test system: NCI-H322M lung
HOP-62 NSCLC = test system: HOP-62 NSCLC
NCI-H460 lung = test system: NCI-H460 lung
NCI-H522 lung = test system: NCI-H522 lung
A549/ATCC NSCLC = test system: A549/ATCC NSCLC
786-0 renal = test system: 786-0 renal
COLO 205 colon = test system: COLO 205 colon
DU-145 prostate = test system: DU-145 prostate
K-562 leukemia = test system: K-562 leukemia
MDA-MB-231 breast = test system: MDA-MB-231 breast
RXF 393 renal = test system: RXF 393 renal
SF-268 CNS = test system: SF-268 CNS
SF-295 CNS = test system: SF-295 CNS
SF-539 CNS = test system: SF-539 CNS
UACC-257 melanoma = test system: UACC-257 melanoma
M14 melanoma = test system: M14 melanoma
HCT-15 colon = test system: HCT-15 colon

Row | Compound | growth (NCI-H23 lung) [%] | growth (NCI-H226 lung) [%] | growth (NCI-H322M lung) [%] | growth (HOP-62 NSCLC) [%] | growth (NCI-H460 lung) [%] | growth (NCI-H522 lung) | growth (A549/ATCC NSCLC) | growth (786-0 renal) [%] | growth (COLO 205 colon) [%] | growth (DU-145 prostate) [%] | growth (K-562 leukemia) [%] | growth (MDA-MB-231 breast) [%] | growth (RXF 393 renal) [%] | growth (SF-268 CNS) [%] | growth (SF-295 CNS) [%] | growth (SF-539 CNS) [%] | growth (UACC-257 melanoma) [%] | growth (M14 melanoma) [%] | growth (HCT-15 colon) [%]
1 | CC1=CSC2=NCCN12 | 104 | 112 | 118 | 108 | 109 | 100% | 105% | 104 | 107 | 108 | 101 | 122 | 121 | 102 | 132 | 95.8 | 116 | 108 | 109
2 | CCOC(=O)/C(=C/c1ccccc1)C(=O)c1ccccc1 | 82.4 | 84.3 | 84.2 | 74.9 | 88.3 | 67.6% | 79.8% | 80.5 | 95.4 | 50.3 | 38.9 | 81.4 | – | 62 | 83 | 84.4 | 64.1 | 66.1 | 51.9
3 | Cc1cc2c(C#N)n3c(c2cc1C)C(=O)C(c1ccccc1)Oc1ccccc1-3 (centres undefined) | 21 | 34.6 | 81.8 | 35.7 | 42.1 | -35.7% (active) | 4.49% (active) | 41.7 | 56.6 | 64.4 | 12.7 | 58.9 | – | 35.1 | 14.8 | 74 | 44.7 | 36.8 | 16.4
4 | CCCCCCC(C)(O)c1ccccc1 (centres undefined) | 102 | 106 | 126 | 105 | 110 | 100% | 110% | 108 | 114 | 118 | 101 | 109 | 124 | 107 | 125 | 110 | 115 | 105 | 110

Reference: PubChem BioAssay (NCI)
